Results on 40 molecules are retold here after PubChem BioAssay (Tox21).

Results filed as inconclusive are left out. Entries that show only a call come without a potency. Calls of active or inactive are those of the source. Calls follow the shape of the dose curve; as a rule, active = well fitted inhibition curve with a large enough effect in the signal ratio in the repeat runs (not every such curve was filed as active); inconclusive = weak or mixed curves, or effect the other way; inactive = flat fitted curve, though single readings scatter; the % refers to the signal ratio.

A short description of this test: cAMP Responsive Elements (CRE) small molecule antagonists, cell-based qHTS assay (AID 1963591). As to conditions: CRE-bla HEK293T, beta-lactamase FRET ratio; series mostly up to 92.4 µM. An excerpt: U.S. Tox21 Program National Center for Advancing Translational Sciences [NCATS] Division of Preclinical Innovation [DPI] U.S. Environmental Protection Agency [EPA] National Institutes of Environmental Health Sciences [NIEHS] National Toxicology Program [NTP] U.S. Food and Drug Administration [FDA] Tox21 Assay Overview: CREB (cyclic-AMP Responsive Element Binding Protein) is a cellular transcription factor. It binds to certain DNA sequences called cAMP Responsive Elements (CRE) and regulates the transcription of the genes. […] This cell line can be used to find agonists/antagonists of the cyclic AMP signaling pathway. The activation of the report gene under culture conditions can be detected by fluorescence intensity. This cell line has been used to screen the Tox21 10K compound library to […].
Tox21 Assay Protocol Summary: CRE-bla Hek 293T cells were suspended in assay medium (DMEM containing 10% dialyzed FBS, 0.1 mM NEAA, 1 mM sodium pyruvate and 25 mM HEPES) and dispensed at 2,000 cells/4 uL /well into 1536-well black wall/clear bottom plates using a Multidrop Combi (ThermoFisher Scientific, Waltham, MA) dispenser. After the assay plates were incubated at 37 C/5% CO2 for 18 hrs, 23 nL of compounds dissolved in DMSO, positive controls or DMSO only was transferred to the assay plate by a pintool workstation (Kalypsys, San Diego, CA), followed by addition of 1 […] uL of 1.25uM NKH477 (0.25 uM as final concentration) in assay medium using a Flying Reagent Dispenser (Aurora Discovery, San Diego, CA). The plates were incubated at 37 C and 5% CO2 for 3 hrs. Then 1 uL of LiveBLAzer B/G FRET substrate (Invitrogen, Carlsbad, CA) was added to each well using Bioraptr Flying Reagent Dispenser (FRD, Aurora Discovery, San Diego, CA). The plates were incubated at room temperature for 2 h.
On the technique in general: qHTS replaces the single test concentration by a dilution series.
As for `Oc1c(Br)cc(Br)cc1Br`, the Potency entry was “inactive”. Still for that read-out and setting: the value for `CCN(N=O)C(N)=O` was “inactive”; that for `COS(=O)(=O)OC` was “inactive”; that for `OCCN(CCO)CCO` was “inactive”. Still for that read-out and setting: the same measure for `C=COCCCl`: “inactive”; for `Brc1ccc(Oc2ccccc2)cc1`: “inactive”; for `CC1OC(C)OC(C)O1` (stereo not given): “inactive”. For `CCC(CC)Nc1c([N+](=O)[O-])cc(C)c(C)c1[N+](=O)[O-]`, the Potency entry is “inactive”. On the same count and under the same terms, the same measure for `Cc1cc(O)ccc1Cl`: “inactive”; for `CCOP(=O)(CN(CCO)CCO)OCC`: “inactive”; for `C=CC(=O)NC(C)(C)CC(C)=O`: “inactive”.

As to `CCOC(=O)CP(=O)(OCC)OCC`, the Potency result is “inactive”.

As for `ClCC(Br)CBr` (stereo not given), the Potency entry is “inactive”. Regarding `CC[N+]1(CC)CCC(OC(=O)C(O)(c2ccccc2)c2ccccc2)C1` (stereo not given), the Potency result was “inactive”. Still for that read-out and setting: the same measure for `Cc1cccc(N)c1C`: “inactive”; for `CCCCC(C#N)(Cn1cncn1)c1ccc(Cl)cc1` (stereo not given): “inactive”; for `N#CCCC#N`: “inactive”. As to `NC(=S)Nc1ccccc1`, the Potency result was “inactive”. Still for that read-out and setting: the same measure for `N#Cc1ccccc1N`: “inactive”; for `Nc1c(Cl)cc([N+](=O)[O-])cc1Cl`: “inactive”; for `COP(=O)(O)OC`: “inactive”. The same measure, in the same setting: the same measure for `CCNc1nc(NC(C)C)nc(SC)n1`: “inactive”. As to `O=Cc1ccc(Cl)cc1Cl`, the Potency result is “inactive”. On to `Nc1cc(Cl)cc(Cl)c1`, for which the Potency result is “inactive”. Same read-out and setting: the same measure for `COCC(=O)N(c1c(C)cccc1C)C(C)C(=O)OC` (stereo not given): “inactive”; for `O=[N+]([O-])c1cccc2ccccc12`: “inactive”. On to `O=C(O)CC(O)(CC(=O)O)C(=O)O`, for which the Potency result was “inactive”. Regarding `Brc1c(Br)c(Br)c(Br)c(Br)c1Br`, the activity change, negative = inhibition is -5.46% [at 8.39 µM] (inactive). For `CCN(CC)C(=O)/C(Cl)=C(\C)OP(=O)(OC)OC`, the Potency result was “inactive”. The same measure, in the same setting: the value for `ClCc1ccccc1CCl` was “inactive”; that for `CC(C)(C)C(O)(CCc1ccc(Cl)cc1)Cn1cncn1` (stereo not given) was “inactive”; that for `CCOP(OCC)OCC` was “inactive”. On to `CCOC(=O)c1ccccc1N`, for which the Potency entry was “inactive”. For the molecule `O=C(O)C(Cl)Br` (stereo not given), the Potency result is “inactive”. Still for that read-out and setting: the value for `CCN(CC)C(=O)SCc1ccc(Cl)cc1` was “inactive”; that for `CC(C)(C)C(=O)C(Cl)Cl` was “inactive”; that for `O=S(=O)(c1ccc(O)cc1)c1ccc(O)cc1` was “inactive”. Still for that read-out and setting: the value for `O=C(O)c1cc(Cl)ccc1Cl` was “inactive”.

Turning to `CCCCCCCCn1cc[n+](C)c1`, the Potency result is “inactive”. `BrCc1ccc(Br)cc1`: the Potency entry was “inactive”.
